# Laboratory results taken from PubChem BioAssay AID504332 (National Center for Advancing Translational Sciences (NCATS), 2011).
# Among all 350,000 compounds or so, about 31,000 (8.9%) were called active. Where a call stands in place of a potency, no number is given. Inconclusive results (about 15%) are left out. This is one part of a sample in which actives are shown more often than they occur. Calls come from the whole dose curve; as a rule, active = well fitted inhibition curve with a large enough effect; inconclusive = small, poorly fitted or top-dose-only effect; inactive = no such curve, though single readings can be large or run the other way.
# Target: Histone-lysine N-methyltransferase EHMT2 (Homo sapiens) (UniProt Q96KQ7)
# Sequence (Q96KQ7 913-1193 limits assumed): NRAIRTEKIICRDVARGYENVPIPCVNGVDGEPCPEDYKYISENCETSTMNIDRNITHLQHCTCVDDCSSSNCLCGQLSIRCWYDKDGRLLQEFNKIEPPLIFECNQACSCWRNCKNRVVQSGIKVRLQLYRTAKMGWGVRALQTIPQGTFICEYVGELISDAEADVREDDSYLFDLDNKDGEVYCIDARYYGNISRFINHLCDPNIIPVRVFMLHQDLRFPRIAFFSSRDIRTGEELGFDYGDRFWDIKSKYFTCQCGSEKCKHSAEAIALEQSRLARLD
# Assay: qHTS Assay for Inhibitors of Histone Lysine Methyltransferase G9a; note: nearly all actives have a fitted effect of over 75% in size
# Settings: G9a H3K9 monomethylation, AlphaScreen, 2 h; series mostly up to 59 µM
# From the text: Methylated lysines, on the N-terminal tails of histone proteins serve as epigenetic markers to recruit factors that can then modify local chromatin structure to lead to functional consequences. G9a and other members of the SUV39 family of the SET domain-containing superfamily of histone lysine methyltransferases (HMT) have been identified to specifically methylate Lys9 of histone H3 (H3K9). G9a catalyzes the mono- and di-methylation of H3K9 in mammalian euchromatic regions, where the resulting H3K9me2 is indicative of transcriptional repression. […] The inhibition of G9a will result in transcriptional activation and work synergistically with DNA methyltransferase and histone deacetylase inhibitors, to kill cancer cells. This qHTS assay for identification of G9a inhibitors is a chemiluminescence based AlphaScreen (PerkinElmer). Methylation of biotinylated-histone peptide is measured through specific antibody-based detection, in conjunction with streptavidin-coated donor and anti-IgG antibody-coated acceptor beads. The method is particularly well suited for detection of inhibitors acting by the desired histone peptide competitive mechanism and is applicable to testing other HMTs. Although AlphaScreen has significant advantages with its utility in a variety of epigenetic target assays, the primary screening data provided in this deposition should be used with caution due to the prevalence of screening artifacts. An AlphaScreen counterscreen is highly recommended to be run against any putative actives to eliminate non specific artifacts. Alternatively, one can use other AlphaScreen assays in PubChem to filter out promiscuous hits. Quinn et al. A chemiluminescence-based method for identification of histone lysine methyltransferase inhibitors. Mol Biosyst 6(5): 782-8. 2010. PMID: 20567762 [2] Baell,Holloway. New substructure filters for removal of pan assay interference compounds (PAINS) from screening libraries and for their exclusion in bioassays. J Med Chem. 53(7):2719-40. 2010. PMID: 20131845 NIH Molecular Libraries Probe Production Network [MLPCN] NIH Chemical Genomics Center [NCGC] Structural Genomics Consortium (SGC) NIH Grant: 5U54 MH084681-02
# To each well of a 1,536w plate, 2ul of HMT enzyme (final 20nM) were added, using a nanoliter dispenser. The G9a- and GLP-inhibitor BIX-01294 (CID: 25150857) are used as an intraplate control, with a 16-point titration in duplicate. A Kalypsys pin-tool transferred 23nl of library compound solution in DMSO to each well. Following a 15 min incubation of enzyme with compounds at room temperature, 1ul mixture of b-H3K9 peptide substrate (final 500nM) and SAM cofactor (final 20uM) were added. Reactions were allowed to proceed at room temperature for 2 hours. Methylated b-H3K9 peptide product was detected with 0.5 ug/mL rabbit polyclonal anti-monomethyl histone H3K9 antibody (Abcam Inc., Cambridge, MA) and 20 ug/mL each streptavidin-coated donor and anti-rabbit IgG acceptor AlphaScreen beads. Antibody and beads were added in a 1ul dispense, for a final volume of 4ul, and plates were incubated, protected from the light, for 10 min at room temperature. Microplates were then read on an EnVision multilabel plate reader using the 1,536 plate HTS AlphaScreen aperture (excitation time 80 ms, measurement time 240 ms).
# Potency is the fitted concentration of half-maximal effect.
SMILES,Potency,"activity, negative = inhibition"
CSc1ccc(NC(=O)Cn2nnnc2-c2ccccc2F)cc1,inactive,
CCOC(=O)CN(Cc1ccc(OC)c(OC)c1)S(=O)(=O)c1ccc(OC)cc1,inactive,
CC1(c2nnc(Cc3ccccc3)o2)CC(c2ccccc2F)=NO1 (configuration not stated),,-2.28% [at 2.33 µM] (inactive)
O=C(COc1ccc(Cl)cc1[N+](=O)[O-])N1CCCCC1,inactive,
Cc1cc(/C=C2/SC(=O)N(CC(=O)N3CCCC3)C2=O)c(C)n1C,50.1 µM (active),
CN(CC(=O)Nc1ccc(F)cc1)C(=O)c1ccc(-c2ccc(Cl)cc2)o1,79.4 µM (active),
COc1ccc(OC)c(/C=C/C(=O)c2ccc3c(c2)OCO3)c1,,13.7% [at 12.7 µM] (inactive)
COc1ccc(-c2cc(C(=O)N(C)Cc3ccccc3)c3ccccc3n2)cc1,inactive,
O=C(c1cncc(Br)c1)N1CCN(c2ccc([N+](=O)[O-])cc2)CC1,inactive,
O=C(CSc1nc2ccc([N+](=O)[O-])cc2[nH]1)c1ccc(Cl)cc1,5.01 µM (active),
COc1ccc(CCNC(=O)Cn2c(=O)cc(C(F)(F)F)c3c(C)nn(C)c32)c(OC)c1,inactive,
COC(=O)c1ccc(Sc2ccc(F)cc2)c(N)c1,28.2 µM (active),
COc1ccccc1N1CC(C(=O)Nc2nnc(SCC(=O)NCC3CCCO3)s2)CC1=O (configuration not stated),31.6 µM (active),
Cc1csc(NC(=O)C2CCN(S(=O)(=O)c3ccccc3)CC2)n1,inactive,
CCOC(=O)c1ccc(NC(=O)c2ccc(NC(=O)C3CCCO3)cc2)cc1 (configuration not stated),inactive,
COc1ccc(-c2nc(CS(=O)CC(=O)NCc3ccccc3)c(C)o2)cc1OC (configuration not stated),inactive,
CCCNC(=O)CCn1cc(-c2ccc(OC)cc2)nc1CCN,,-5.65% [at 2.33 µM] (inactive)
Cc1ccccc1N1CCN(S(=O)(=O)c2ccc3ccccc3c2)CC1,,14.6% [at 0.501 µM] (inactive)
CSCCC(NS(=O)(=O)c1ccccc1F)C(=O)N1CC=C(c2ccccc2)CC1 (configuration not stated),,-15.4% [at 102 µM] (inactive)
Cc1ccc(-c2noc(-c3nnn(-c4cccc(C(F)(F)F)c4)c3N)n2)cc1,inactive,
COC(=O)c1sc(N2CCN(Cc3ccccc3)CC2)nc1N,inactive,
CC(=O)Nc1ccc(NC(=O)CCCc2nc(-c3ccc(C(C)(C)C)cc3)no2)cc1,inactive,
O=C(CCCn1c(SCC(=O)c2ccc(F)cc2)nc2ccccc2c1=O)NCc1ccco1,,3.76% [at 102 µM] (inactive)

SMILES,Potency,"activity, negative = inhibition"
COC(=O)c1c(NC(=O)c2cccs2)sc2c1CCCC2,inactive,
COC(=O)c1sc(=S)n(-c2ccc(Cl)cc2)c1C,inactive,
O=C(c1cnc(Cl)c(Cl)c1)N1CCN(S(=O)(=O)c2ccc(F)cc2)CC1,,1.49% [at 102 µM] (inactive)
CC1CCN(S(=O)(=O)c2ccc3c(ccn3CCC(=O)NCc3ccc(N(C)C)cc3)c2)CC1,10 µM (active),
CC(=O)c1ccc(NS(=O)(=O)c2ccc(-c3cc(C)no3)s2)cc1,inactive,
O=C1/C(=C/c2cccs2)CCc2ccccc21,inactive,
CCOC(=O)N1CCN(C(=O)c2ccc3c(=O)n(CCc4ccc(OC)c(OC)c4)c(=O)[nH]c3c2)CC1,,-5.11% [at 102 µM] (inactive)
O=C(/C=C/c1c(F)cccc1Cl)Nc1nn[nH]n1,39.8 µM (active),
O=C(CCNC(=O)c1ccc(Cl)cc1)NC1CCCc2ccccc21 (configuration not stated),,15.5% [at 2.33 µM] (inactive)
CC1=Nc2cc(C(=O)N3CCC(C)CC3)ccc2Sc2ccc(Cl)cc21,inactive,
C=CCn1c(CCNC(=O)c2cccs2)n[nH]c1=S,11.2 µM (active),
CC(C)(C)c1cc(=O)n2c(nc3ccccc32)[nH]1,,11.1% [at 102 µM] (inactive)
CN(C)c1ccc(/C=C/C(=O)c2ccc(C(C)(C)C)cc2)cc1[N+](=O)[O-],12.6 µM (active),
O=c1[nH]c(N2CCOCC2)nc2ccccc12,inactive,
COc1cc(NS(=O)(=O)c2ccc(NC(C)=O)cc2)cc(OC)c1,inactive,
Cc1ccc(C)c(Cn2c(=O)n(CCC(=O)NCc3ccc4c(c3)OCO4)c(=O)c3sccc32)c1,inactive,
Cc1nc2ccccc2c(=O)n1-c1ccc(F)c(NC(=O)c2cccs2)c1,inactive,
CCN1C(=O)c2ccccc2Sc2ccc(NC(=O)Cc3ccc(OC)cc3)cc21,inactive,
CCOc1ccc(CCNC(=O)c2c(C)oc3ncn(C)c(=O)c23)cc1,inactive,
O=C(NCCCn1ccnc1)C(=O)c1cn(CC(=O)N2CCCCCC2)c2ccccc12,inactive,
COc1cccc(Cn2c(SCc3ccc(C(=O)N4CCCCC4)cc3)nc3ccncc32)c1,inactive,
Cc1cc(Cl)c2oc(C(=O)N(C)C(C)c3ccccn3)c(C)c2c1 (configuration not stated),inactive,
C=CCN1C(=O)c2ccc(C(=O)N3CCC(C(=O)OCC)CC3)cc2C1=O,inactive,

SMILES,Potency,"activity, negative = inhibition"
Cc1ccc(N2CCN(/N=C/c3cccs3)CC2)cc1,inactive,
O=c1[nH]c2ccc(S(=O)(=O)N3CCCC3)cc2[nH]1,inactive,
Cc1onc(-c2ccc(F)cc2F)c1C(=O)Nc1cccc(C(F)(F)F)c1,inactive,
O=C(O)c1cccc(N2C(=O)Nc3ccccc3N2O)c1,inactive,
O=C(CSc1nccn1Cc1ccc(Cl)cc1)NCc1ccccc1,inactive,
N#CCC(=O)Nc1ccc(C(=O)OCC(=O)Nc2sc3c(c2C#N)CCCC3)cc1,50.1 µM (active),
Cc1ccc(CSc2nc3ccsc3c(=O)n2CCC(C)C)cc1,inactive,
Cc1ccsc1/C=C1\SC(N2CCOCC2)=NC1=O,,12.5% [at 12.7 µM] (inactive)
O=C(Nc1cccc(C(F)(F)F)c1)c1cc(Br)cc(Br)c1O,,-37% [at 12.7 µM] (inactive)
Cn1nc(-c2ccccc2)c2cc([N+](=O)[O-])ccc21,,-10.1% [at 102 µM] (inactive)
COc1cccc2sc(N(CCCN(C)C)C(=O)CCS(=O)(=O)c3ccccc3)nc12,8.91 µM (active),
COCC(=O)N1CCCC(C(=O)c2ccc(C(F)(F)F)cc2)C1 (configuration not stated),inactive,
CC(CCc1ccccc1)NC(=O)COC(=O)c1ccc(F)cc1 (configuration not stated),inactive,
CC(=O)c1cccc(NC(=O)c2nc(-c3ccccc3)n(-c3cccc(C)c3)n2)c1,inactive,
O=C1c2ccccc2C(=O)c2c1cccc2N1CCN(Cc2ccccc2)CC1,10 µM (active),
CSc1ccccc1OCc1cc(C(=O)N2C[C@H]3CC[C@H]2C3)no1,,39.3% [at 102 µM] (inactive)
Cc1ccc(N(CC(=O)NCc2ccc(Cl)cc2)S(=O)(=O)N(C)C)cc1,inactive,
Cc1ccc(CN(CC(=O)NCC2CCCO2)S(=O)(=O)c2ccc(C)cc2)cc1 (configuration not stated),,2.68% [at 102 µM] (inactive)
COc1ccc(NC(=O)ON=C2c3ccccc3-c3ccccc32)cc1,25.1 µM (active),
Cc1nn(-c2ccc(F)cc2)c(-n2cccc2)c1C(=O)N1CCN(c2ccccc2)CC1,inactive,
COc1cc(Cl)c(C)cc1NC(=O)CSc1nnc(-c2cccnc2)n1Cc1ccco1,39.8 µM (active),
Cc1ccc2c(c1)N(C(=O)Nc1ccc(Br)cc1F)CCO2,inactive,
CC(=O)c1ccc(N2CCN(c3nc4c(S(=O)(=O)c5ccccc5)nnn4c4ccc(Cl)cc34)CC2)cc1,inactive,

SMILES,Potency,"activity, negative = inhibition"
CCC(=O)N1c2ccccc2CC1C(=O)N1CCN(c2cccc(OC)c2)CC1 (configuration not stated),inactive,
CC1CCN(CCC(=O)Nc2ccccc2)CC1,inactive,
Cc1cccc(C)c1NC(=O)COC(=O)c1ccccc1O,inactive,
CCCCC[C@H]1CN(C2CCCCC2)C(=O)[C@@H]1CC(=O)NCc1ccc(OC)cc1,,-11.2% [at 102 µM] (inactive)
O=C(CN1CCOCC1)Nc1ccccc1,,41.4% [at 12.7 µM] (inactive)
CCOc1ccc(N2C(=O)CN(c3cccc4ccccc34)C2=S)cc1,inactive,
Cc1ccc(/C=N/NC(=O)Cn2ccc(C(F)(F)F)n2)o1,,-9.13% [at 102 µM] (inactive)
COC(=O)c1ccc(/C=N\n2c(C)nnc2C)cc1,inactive,
O=C(NCCS(=O)(=O)N1CCN(c2ccc(F)cc2)CC1)c1ccc2c(c1)OCO2,,-0.16% [at 102 µM] (inactive)
O=C(Cc1ccc(Cl)cc1)NCc1nc(-c2ccccc2)no1,inactive,
O=C(CN1CCN(S(=O)(=O)/C=C/c2ccccc2)CC1)Nc1ccc(N2CCOCC2)cc1,35.5 µM (active),
O=C(Nc1ccccc1)Nc1nc2ccccc2s1,inactive,
Cc1ccc(C(=O)NC(=S)Nc2ccc(N3CCOCC3)cc2)cc1,7.94 µM (active),
C=CC(=O)c1ccc2ccccc2c1,1.26 µM (active),
Cc1cc(C)c2c3c(sc2n1)C(c1ccccc1)C(C#N)=C(N)O3 (configuration not stated),14.1 µM (active),
Cc1ccc(Cl)cc1N1CCN(C(=O)c2cn(C)c3ccc(S(=O)(=O)N(C)C4CCCCC4)cc3c2=O)CC1,inactive,
O=C(/C=C/Sc1ncn[nH]1)c1ccc(Cl)cc1,39.8 µM (active),
Cc1ccc(NC(=O)N2CCC(c3nc4c(nnn4Cc4c(F)cccc4Cl)c(=O)[nH]3)CC2)cc1,,-23.2% [at 102 µM] (inactive)
C/C(Cn1nnc2ccccc21)=N\OC(=O)c1cc(F)c(F)cc1Cl,inactive,
O=C(Nc1nnc(S(=O)(=O)N2CCOCC2)s1)c1cccc(Br)c1,inactive,
O=C(Nc1cc(C(F)(F)F)ccc1Cl)c1ccc2c(c1)CCN2S(=O)(=O)c1ccccc1,inactive,
Clc1cc(-c2ccc(/C=N/n3cnnc3)o2)ccc1Br,inactive,
O=C(c1cccc(Br)c1)N1CCN(Cc2cc(=O)n3nc(-c4ccccc4)sc3n2)CC1,inactive,
